Results taken from the supplement of paper PMC4188521.

Compound: CCc1cnn2c(NCc3ccc[n+]([O-])c3)cc(N3CCCC[C@H]3CCO)nc12 [dinaciclib]
Assay: cell viability remaining relative to DMSO control; higher = less cytotoxic (more viable cells)
Conditions: 100 nM; 24 h
Outline: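 Remaining viability is reported relative to DMSO-treated control wells, as a percentage of the DMSO control, using CellTiter-Glo ATP luminescence. Solid tumour cell lines from commercial cell banks were treated with 100 nM of the test compound for 24 hr, with final DMSO ≤0.2%. Results are averaged over 2–6 plates with triplicate wells on each plate.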

Target | cell viability remaining [%]
SJRH30 | 12
COLO800 | 36.9
EFO27 | 106
H1568 | 28.7
SKNFI | 24.1
H146 | 86.5
A2780 | 44.5
SW620 | 58.5
AN3CA | 13.9
HS578T | 69.3
SW1271 | 80.7
SKNDZ | 44.1
A204 | 40.8
AU565 | 39.3
ES2 | 52.5
SKBR3 | 51.1
U87MG | 63

Target | cell viability remaining [%]
CAL120 | 76.8
BT483 | 83.9
CHAGOK1 | 52.5
COLO205 | 22.4
CORL23 | 62.8
LS513 | 55.8
HEC50B | 83.4
ASPC1 | 93.6
SW48 | 55.8
SCC9 | 64.4
H2452 | 21.1
HS934T | 124
TYKNU | 83.8
H82 | 12.6
SKMES1 | 53.9
CAL27 | 11.2
BXPC3 | 29.4
